Experimental data as given in the supplement of paper PMC10849652.
Targets with a hit are over-represented here; the source holds about 8,800 in all. About 0.5% of all pairs of compound and target were hits.

Experiments:
Test in all cases: log2 fold change, soluble protein after heating vs DMSO (PISA); higher = thermal stabilisation; K562 lysate, 10 uM; active = over 0.2 and 3.5 SD of the protein, either way, in both replicates (recomputed)
[1] = compound: C1=CC=C(C=C1)[C@H](COC2=CC3=C(C=C2)NC(=O)N3)NC(=O)C4=CC=CN(C4=O)CC5=CC(=C(C=C5)F)F
Summary of the method: (§1)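 To prepare the extract, K562 pellets were dounce-homogenised in PBS pH 7.4 with 1 mM MgCl2, giving crude material at 1 mg/mL protein. This was treated with 10 μM compound for 30 min, then heated in aliquots for 3 min over 48°C-58°C before pooling and addition of NP-40 to 0.5% at 4°C. Centrifugation at 21,000xg for 90 min left soluble protein in the supernatant, which TMTpro 16plex LC-MS/MS quantified with equalised channel sums. Results are log-two fold changes in thermal stability compared with solvent controls, from duplicates.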

[2] = compound: CC1=C(SC2=C1C(=N[C@H](C3=NN=C(N32)C)CC(=O)N)C4=CC=C(C=C4)Cl)C
Summary of the method: as §1

[3] = compound: CC1=C2C(=CC=C1)N=C(N(C2=O)C3=CC=CC=C3C)CN4C=NC5=C(N=CN=C54)N
Summary of the method: as §1

[4] = compound: Cc1sc2c(c1C)C(c1ccc(Cl)cc1)=N[C@@H](CC(=O)OC(C)(C)C)c1nnc(C)n1-2
Summary of the method: as §1

[5] = compound: c1ccc([C@@H]2C[C@H]2NC2CCNCC2)cc1
Summary of the method: as §1

Measured: log2 fold change

DCP2 (UniProt Q8IU60)
inactive: [1] 0.006 | [2] -0.001 | [3] 0.041 | [4] 0.026 | [5] 0.048

DENND6A (UniProt Q8IWF6)
inactive: [1] -0.101 | [2] -0.008 | [3] -0.026 | [4] 0.039 | [5] 0.023

DOCK7 (UniProt Q96N67)
inactive: [1] 0.071 | [2] 0.095 | [3] -0.017 | [4] -0.011 | [5] 0.012

DENND4A isoform 2 (UniProt Q7Z401)
inactive: [1] -0.02 | [2] 0.028 | [3] -0.007 | [4] 0.039 | [5] -0.064

COG7 (UniProt P83436)
inactive: [1] -0.026 | [2] 0.026 | [3] 0.01 | [4] -0.034 | [5] 0.012

DNAJC5 (UniProt Q9H3Z4)
Sequence of UniProt Q9H3Z4 (Q9H3Z4 whole entry, looked up): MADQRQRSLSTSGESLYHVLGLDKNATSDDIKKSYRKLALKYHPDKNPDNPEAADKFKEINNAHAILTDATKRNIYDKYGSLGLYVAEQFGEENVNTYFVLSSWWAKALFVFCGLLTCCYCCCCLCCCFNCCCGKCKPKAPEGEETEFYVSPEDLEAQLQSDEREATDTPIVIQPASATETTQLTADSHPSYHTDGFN
inactive: [1] 0.032 | [2] -0.015 | [3] -0.034 | [4] 0.009 | [5] -0.308

CSNK1E (UniProt P49674)
inactive: [1] -0.004 | [2] -0.072 | [3] -0.031 | [4] 0.031 | [5] -0.005

DMAC2L (UniProt Q99766)
inactive: [1] -0.031 | [2] -0.048 | [3] 0.057 | [4] -0.005 | [5] -0.061

CNOT4 isoform 6 (UniProt O95628)
inactive: [1] -0.042 | [2] -0.02 | [3] -0.028 | [4] 0.051 | [5] -0.004

CHUK (UniProt O15111)
Sequence of UniProt O15111 (O15111 whole entry, looked up): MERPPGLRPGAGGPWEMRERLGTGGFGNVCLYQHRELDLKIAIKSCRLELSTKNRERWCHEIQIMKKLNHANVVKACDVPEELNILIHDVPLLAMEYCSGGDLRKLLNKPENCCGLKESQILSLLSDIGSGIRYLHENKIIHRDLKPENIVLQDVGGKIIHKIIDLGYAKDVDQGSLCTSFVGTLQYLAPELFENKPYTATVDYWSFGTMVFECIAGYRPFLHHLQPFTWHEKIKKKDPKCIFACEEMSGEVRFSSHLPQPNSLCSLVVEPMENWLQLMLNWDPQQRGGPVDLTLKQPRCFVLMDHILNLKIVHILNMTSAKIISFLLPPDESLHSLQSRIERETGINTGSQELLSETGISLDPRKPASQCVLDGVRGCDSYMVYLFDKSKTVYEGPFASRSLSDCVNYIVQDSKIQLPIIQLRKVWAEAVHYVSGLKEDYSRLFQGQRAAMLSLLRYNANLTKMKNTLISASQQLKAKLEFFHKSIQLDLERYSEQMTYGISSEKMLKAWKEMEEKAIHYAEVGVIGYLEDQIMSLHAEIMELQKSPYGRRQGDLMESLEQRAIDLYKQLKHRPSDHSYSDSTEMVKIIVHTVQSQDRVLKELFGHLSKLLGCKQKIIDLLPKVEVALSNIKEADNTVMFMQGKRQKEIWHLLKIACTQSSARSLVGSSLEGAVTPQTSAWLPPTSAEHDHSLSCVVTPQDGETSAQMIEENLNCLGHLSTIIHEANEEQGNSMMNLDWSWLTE
inactive: [1] -0.02 | [2] 0.032 | [3] 0 | [4] -0.026 | [5] 0.015

CWC22 (UniProt Q9HCG8)
Sequence of UniProt Q9HCG8 (Q9HCG8 whole entry, looked up): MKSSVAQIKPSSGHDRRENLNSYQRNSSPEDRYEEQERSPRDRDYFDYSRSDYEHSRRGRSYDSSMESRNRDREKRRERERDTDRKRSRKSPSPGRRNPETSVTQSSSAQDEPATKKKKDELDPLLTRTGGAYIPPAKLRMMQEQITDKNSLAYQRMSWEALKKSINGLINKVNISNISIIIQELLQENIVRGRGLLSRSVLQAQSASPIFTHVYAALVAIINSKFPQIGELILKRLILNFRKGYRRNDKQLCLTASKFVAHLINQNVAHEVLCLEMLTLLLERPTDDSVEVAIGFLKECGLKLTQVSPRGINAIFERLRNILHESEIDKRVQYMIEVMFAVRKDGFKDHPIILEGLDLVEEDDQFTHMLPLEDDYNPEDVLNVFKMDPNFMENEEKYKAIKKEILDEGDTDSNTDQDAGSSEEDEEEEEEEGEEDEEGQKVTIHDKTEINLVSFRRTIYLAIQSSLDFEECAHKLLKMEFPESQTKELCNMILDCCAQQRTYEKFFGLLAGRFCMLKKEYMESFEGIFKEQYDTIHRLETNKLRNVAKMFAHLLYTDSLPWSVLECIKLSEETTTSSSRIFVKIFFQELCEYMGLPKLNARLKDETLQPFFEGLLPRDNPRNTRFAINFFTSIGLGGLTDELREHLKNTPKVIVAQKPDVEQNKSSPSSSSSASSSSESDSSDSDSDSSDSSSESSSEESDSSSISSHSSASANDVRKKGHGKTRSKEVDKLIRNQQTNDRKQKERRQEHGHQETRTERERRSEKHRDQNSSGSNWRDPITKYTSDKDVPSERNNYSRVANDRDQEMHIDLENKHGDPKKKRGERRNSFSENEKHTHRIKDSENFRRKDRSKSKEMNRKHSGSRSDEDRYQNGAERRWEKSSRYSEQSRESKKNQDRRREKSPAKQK
inactive: [1] -0.033 | [2] 0.028 | [3] 0.034 | [4] 0.079 | [5] 0.237

DDA1 (UniProt Q9BW61)
inactive: [1] 0.073 | [2] 0.024 | [3] -0.016 | [4] -0.003 | [5] 0.029

CORO1A (UniProt P31146)
inactive: [1] -0.024 | [2] 0.021 | [3] 0.004 | [4] 0.078 | [5] -0.019

DHRS1 (UniProt Q96LJ7)
inactive: [1] 0.15 | [2] -0.103 | [3] -0.015 | [4] 0.029 | [5] -0.107

COTL1 (UniProt Q14019)
inactive: [1] -0.018 | [2] -0.019 | [3] 0.01 | [4] 0.031 | [5] 0.064

CLCN3 (UniProt P51790)
inactive: [1] 0.094 | [2] 0.014 | [3] 0.061 | [4] 0.063 | [5] 0.017

DEF6 (UniProt Q9H4E7)
inactive: [1] -0.061 | [2] -0.05 | [3] -0.027 | [4] 0.036 | [5] -0.037

CNDP2 (UniProt Q96KP4)
Sequence of UniProt Q96KP4 (Q96KP4 whole entry, looked up): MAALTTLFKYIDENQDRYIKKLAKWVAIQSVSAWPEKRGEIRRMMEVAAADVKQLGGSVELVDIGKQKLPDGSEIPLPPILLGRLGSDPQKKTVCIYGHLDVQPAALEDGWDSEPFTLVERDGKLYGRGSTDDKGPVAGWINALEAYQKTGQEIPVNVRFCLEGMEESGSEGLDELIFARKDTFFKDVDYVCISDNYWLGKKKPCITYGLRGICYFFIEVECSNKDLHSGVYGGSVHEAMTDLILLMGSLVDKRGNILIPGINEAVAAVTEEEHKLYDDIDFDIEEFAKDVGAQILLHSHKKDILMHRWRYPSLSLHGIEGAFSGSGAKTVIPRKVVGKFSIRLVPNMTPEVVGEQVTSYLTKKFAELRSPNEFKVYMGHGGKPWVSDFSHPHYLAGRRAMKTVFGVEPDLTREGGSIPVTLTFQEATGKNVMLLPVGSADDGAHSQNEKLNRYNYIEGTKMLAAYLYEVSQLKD
inactive: [1] 0.017 | [2] 0.017 | [3] -0.022 | [4] -0.006 | [5] -0.145

CTPS2 (UniProt Q9NRF8)
inactive: [1] -0.001 | [2] -0.009 | [3] -0.008 | [4] 0.004 | [5] 0

CKAP5 (UniProt Q14008)
inactive: [1] -0.008 | [2] -0.019 | [3] 0.01 | [4] 0.014 | [5] 0.048

DOCK10 (UniProt Q96BY6)
inactive: [1] 0.053 | [2] -0.018 | [3] 0.062 | [4] -0.109 | [5] -0.491

CTNND1 isoform 3 (UniProt O60716)
Sequence of UniProt O60716 (O60716 whole entry, looked up): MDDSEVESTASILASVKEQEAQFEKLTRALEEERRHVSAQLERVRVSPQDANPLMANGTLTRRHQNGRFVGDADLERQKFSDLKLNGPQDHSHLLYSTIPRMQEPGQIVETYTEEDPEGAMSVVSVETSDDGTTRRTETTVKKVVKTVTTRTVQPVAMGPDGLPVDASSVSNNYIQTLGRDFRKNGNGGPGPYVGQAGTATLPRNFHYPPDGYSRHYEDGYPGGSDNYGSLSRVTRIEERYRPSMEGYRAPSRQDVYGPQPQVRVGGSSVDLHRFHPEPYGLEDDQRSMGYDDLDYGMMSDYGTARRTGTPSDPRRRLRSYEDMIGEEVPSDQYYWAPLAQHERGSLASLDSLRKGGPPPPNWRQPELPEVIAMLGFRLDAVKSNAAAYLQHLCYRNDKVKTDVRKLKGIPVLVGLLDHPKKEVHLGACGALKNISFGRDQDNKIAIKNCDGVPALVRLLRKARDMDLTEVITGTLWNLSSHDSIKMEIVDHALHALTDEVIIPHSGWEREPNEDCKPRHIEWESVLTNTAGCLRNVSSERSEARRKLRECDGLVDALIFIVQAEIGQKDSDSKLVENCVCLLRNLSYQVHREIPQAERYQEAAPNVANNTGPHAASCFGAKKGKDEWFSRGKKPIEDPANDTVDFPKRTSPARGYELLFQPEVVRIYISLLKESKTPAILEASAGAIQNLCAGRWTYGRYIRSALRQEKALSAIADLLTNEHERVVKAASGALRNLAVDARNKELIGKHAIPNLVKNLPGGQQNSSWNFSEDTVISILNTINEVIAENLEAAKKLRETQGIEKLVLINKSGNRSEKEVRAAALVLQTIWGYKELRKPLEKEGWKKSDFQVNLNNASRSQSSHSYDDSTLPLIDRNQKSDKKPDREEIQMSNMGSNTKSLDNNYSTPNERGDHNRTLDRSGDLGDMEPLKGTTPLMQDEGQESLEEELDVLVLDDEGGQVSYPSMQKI
inactive: [1] -0.021 | [2] 0.035 | [3] 0.058 | [4] 0.036 | [5] 0.028

CLUH (UniProt O75153)
Sequence of UniProt O75153 (O75153 whole entry, looked up): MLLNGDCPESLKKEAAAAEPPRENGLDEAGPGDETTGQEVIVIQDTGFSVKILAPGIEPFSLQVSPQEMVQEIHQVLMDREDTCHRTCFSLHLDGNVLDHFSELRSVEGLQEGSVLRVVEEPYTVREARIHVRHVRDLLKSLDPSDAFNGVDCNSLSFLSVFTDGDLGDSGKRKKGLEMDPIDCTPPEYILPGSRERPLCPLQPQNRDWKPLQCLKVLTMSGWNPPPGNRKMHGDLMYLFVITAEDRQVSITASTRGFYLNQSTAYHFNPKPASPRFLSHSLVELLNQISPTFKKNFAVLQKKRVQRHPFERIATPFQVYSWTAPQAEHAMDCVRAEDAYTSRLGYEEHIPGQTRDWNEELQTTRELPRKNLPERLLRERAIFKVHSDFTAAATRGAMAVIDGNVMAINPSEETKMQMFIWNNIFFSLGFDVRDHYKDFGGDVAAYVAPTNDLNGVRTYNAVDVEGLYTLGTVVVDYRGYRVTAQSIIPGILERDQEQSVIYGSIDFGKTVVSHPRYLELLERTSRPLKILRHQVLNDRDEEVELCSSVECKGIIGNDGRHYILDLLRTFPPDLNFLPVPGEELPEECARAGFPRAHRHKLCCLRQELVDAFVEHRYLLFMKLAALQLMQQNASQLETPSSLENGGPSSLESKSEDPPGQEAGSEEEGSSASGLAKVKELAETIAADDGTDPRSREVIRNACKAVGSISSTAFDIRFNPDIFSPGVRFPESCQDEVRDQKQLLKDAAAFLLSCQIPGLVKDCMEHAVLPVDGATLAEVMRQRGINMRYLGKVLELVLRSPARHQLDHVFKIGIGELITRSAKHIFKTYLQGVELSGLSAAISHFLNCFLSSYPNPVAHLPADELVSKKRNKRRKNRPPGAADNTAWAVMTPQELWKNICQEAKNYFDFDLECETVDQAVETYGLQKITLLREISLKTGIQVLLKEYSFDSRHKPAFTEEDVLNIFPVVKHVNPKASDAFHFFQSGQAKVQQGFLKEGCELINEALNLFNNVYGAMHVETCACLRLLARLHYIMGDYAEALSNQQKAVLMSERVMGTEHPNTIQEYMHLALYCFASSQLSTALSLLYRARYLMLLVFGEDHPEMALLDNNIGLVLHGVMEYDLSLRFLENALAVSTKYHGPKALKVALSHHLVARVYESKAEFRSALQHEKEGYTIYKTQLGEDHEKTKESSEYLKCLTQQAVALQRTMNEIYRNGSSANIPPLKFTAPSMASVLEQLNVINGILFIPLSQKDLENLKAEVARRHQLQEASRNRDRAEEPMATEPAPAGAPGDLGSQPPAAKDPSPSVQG
inactive: [1] 0.03 | [2] 0.008 | [3] 0.021 | [4] -0.02 | [5] -0.058

DHCR7 (UniProt Q9UBM7)
Sequence of UniProt Q9UBM7 (Q9UBM7 whole entry, looked up): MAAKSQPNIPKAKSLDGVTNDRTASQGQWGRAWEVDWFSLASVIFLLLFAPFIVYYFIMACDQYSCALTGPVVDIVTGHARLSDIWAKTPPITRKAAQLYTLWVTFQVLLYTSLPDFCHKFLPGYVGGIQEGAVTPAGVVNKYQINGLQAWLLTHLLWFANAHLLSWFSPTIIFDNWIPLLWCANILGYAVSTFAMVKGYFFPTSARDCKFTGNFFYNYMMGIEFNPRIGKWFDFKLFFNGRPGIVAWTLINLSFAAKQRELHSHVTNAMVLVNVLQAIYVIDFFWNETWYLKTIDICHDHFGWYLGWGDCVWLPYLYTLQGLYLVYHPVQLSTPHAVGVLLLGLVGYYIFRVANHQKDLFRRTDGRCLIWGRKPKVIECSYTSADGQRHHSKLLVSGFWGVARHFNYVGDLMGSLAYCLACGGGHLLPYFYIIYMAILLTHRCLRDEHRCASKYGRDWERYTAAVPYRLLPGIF
inactive: [1] -0.107 | [2] 0.028 | [3] -0.031 | [4] -0.045 | [5] 0.091
